Compound activity deposited in PubChem by National Center for Advancing Translational Sciences (NCATS).
HT1080 IDH1KD tx: qHTS for induction of synthetic lethality in tumor cells producing 2HG: qHTS for the HT-1080-IDH1KD cell line; Potency, µM (series often up to 46.1 µM), usual class: cytotoxic; actives 2% (n = 360,000); AID 686971, 2013; HT-1080 IDH1 knockdown viability, ATP luminescence, 48 h
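Knockdown cells (IDH1KD HT-1080) received compounds 2 h after plating at 750 cells/well and were kept 48 h at 37 °C in 5% FBS RPMI. A CellTiter-Glo luminescence read gave % activity for curve fitting.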
HT1080-NT tox: qHTS for induction of synthetic lethality in tumor cells producing 2HG: qHTS for the HT-1080-NT fibrosarcoma cell line; Potency, µM (titrated, usually from 46.1 µM), hits mostly cytotoxic; actives 1.6% (n = 360,000); HT-1080-NT fibrosarcoma viability, CellTiter-Glo ATP luminescence, 48 h; AID 686970, 2013;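 also: NT is the 2HG producing partner of a matched IDH1 knockdown line; nearly all actives have a fitted effect of over 55% in size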
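Fibrosarcoma NT cells, 750 per well in 5% FBS RPMI, were exposed to compound for 48 hours. Viability: CellTiter-Glo luminescence.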
TDP1 cell noCPT: qHTS for Inhibitors of human tyrosyl-DNA phosphodiesterase 1 (TDP1): qHTS in cells in absence of CPT; DT40 Tdp1-/- hTDP1 cells, no CPT, ATP luminescence, 48 h; Potency, µM (doses to about 46.2 µM), actives largely listed as inhibitors; actives 15% (n = 420,000); also: nearly all actives have a fitted effect of over 55% in size
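Stably hTDP1-transfected Tdp1-null chicken DT40 cells were treated with library compounds minus camptothecin and grown for at least 48 hr at 37 °C, after which cellular ATP was quantified by luminescence.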
IL1B secr inh: qHTS for Inhibitors of Inflammasome Signaling: IL-1-beta AlphaLISA Primary Screen; THP-1 LPS/ATP IL-1B secretion, AlphaLISA, 16 h; stronger effect = lower value; activity change, % at 57.5 µM; actives 4.7% (n = 360,000); in the data active = activity change below about -50%; inconclusive = mostly about -30% to -49%
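Secreted IL-1B measured by AlphaLISA bead assay after 16 h compound exposure of THP-1 cells; compounds (final up to 57.5 uM) added 1 h before LPS (250 ng/mL) and ATP (1.25 mM) stimulation; lower signal means less secretion.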
ELG1 DNA repair: qHTS screen for small molecules that inhibit ELG1-dependent DNA repair in human embryonic kidney (HEK293T) cells expressing luciferase-tagged ELG1; HEK293T ELG1-luciferase reporter, luminescence, 16 h; DNA damage induced by 5-fluorouridine; Potency, µM (top dose mostly 46.1 µM), actives largely listed as inhibitors; AID 504467, 2011; actives 2.3% (n = 330,000); also: nearly all actives have a fitted effect of over 55% in size
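Luminescence from the luciferase reporter, measured 30 min after ONE-Glo reagent at room temperature, was the read-out. Beforehand, 2,000 cells per well were exposed for 16 hr at 37 °C to 5-fluorouridine together with compound or vehicle.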
DT40 TDP1 CPT: qHTS for Inhibitors of human tyrosyl-DNA phosphodiesterase 1 (TDP1): qHTS in cells in presence of CPT | AID 686979, 2013 | Potency, µM (titrated, usually from 46.2 µM), actives largely listed as inhibitors | actives 12% (n = 420,000) | chicken DT40 Tdp1-/-;hTDP1 cells + 20 nM CPT, ATP luminescence, 48 h; also: nearly all actives have a fitted effect of over 55% in size
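Chicken DT40 Tdp1-/- cells complemented with human TDP1, 400 cells/well, exposed to compounds plus 20 nM camptothecin for at least 48 h at 37 C; viability read as ATP content by CellTiter-Glo luminescence.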
A number is an active result; – = inactive; ? = inconclusive; · = no result given; [ ] = dose if it differs, or a comment. A selection: hits, their analogues and other compounds. The true share with any hit is near 19%. Unless noted, calls follow the shape of the dose curve; as a rule, active = well fitted curve in the direction sought with a large enough effect; inconclusive = small, poorly fitted or top-dose-only effect, or another doubt; inactive = no such curve, though single readings can be large; an effect the other way counts as inactive or inconclusive.

SMILES	HT1080 IDH1KD tx	HT1080-NT tox	TDP1 cell noCPT	IL1B secr inh	ELG1 DNA repair	DT40 TDP1 CPT
CCC(Sc1nc2n[nH]c(C)c2c(=N)n1-c1ccc(Br)cc1)C(=O)N(CC)CC (stereo not given)	·	·	15µM	·	·	18µM
CCN(CC)CCC(c1cc(OC)c(OC)c(OC)c1)c1c(OC)cc(OC)c2ccc(=O)oc12 (stereo not given)	–	–	?	–	–	?
COc1ccc(-c2cc(=O)oc3cc(OC(C)C(=O)NCc4ccccn4)ccc23)cc1 (stereo not given)	–	–	?	–	?	21µM
Cc1cccc(N(CC(=O)N(C)Cc2ccccc2)S(=O)(=O)c2ccccc2)c1C	·	·	23µM	·	·	?
Cc1cccc(CNC(=O)c2cccc(NC(=O)N3CCSc4ncccc43)c2)c1	·	·	?	·	·	15µM
COCCN(C(=O)c1ccco1)c1nnc(-c2ccc(OC)c(OC)c2)s1	–	–	?	-59	?	–
COc1cc2c(cc1NC(=O)c1ccccc1F)CCCC2	–	–	21µM	–	?	?
O=c1c(-c2ccccc2)nc2ccccc2n1C(c1ccccn1)c1nc2ccccc2[nH]1 (stereo not given)	–	–	9.2µM	–	·	?
Clc1ccc(CN=C(Nc2ccccc2)NC2CCCCC2)cc1	16µM	21µM	23µM	·	?	18µM
CCCNC(=O)C1(C)CCCN(Cc2cccc(C#N)c2)C1 (stereo not given)	?	–	21µM	–	·	18µM
COC(=O)C1=C(C)NC(=O)C1(NC(=O)c1ccc(Cl)cc1)C(F)(F)F (stereo not given)	·	·	–	·	·	–
CCN(c1ccccc1)S(=O)(=O)c1ccc(OC)c(NC(=O)Cc2ccc(OC)c(OC)c2)c1	–	–	?	–	18.3µM	?
CCOc1ccc(CN2CCNC(=O)C2CC(=O)NCc2csc(C(C)C)n2)cc1 (stereo not given)	–	–	–	–	–	–
COc1ccc(CCC2(C)NC(=O)N(C(C)C(=O)N3c4ccccc4CC3C)C2=O)cc1 (stereo not given)	–	–	?	–	?	–
COc1cc(C(C)=O)ccc1Oc1ncnc2c1cnn2-c1ccc(F)cc1	–	–	9.2µM	–	?	?
C(=C1c2ccccc2-c2ccccc21)c1ccccn1	?	–	13µM	–	·	?
CC(=O)c1ccc(S(=O)(=O)NCC(=O)N2CCN(C/C=C/c3ccccc3)CC2)cc1	–	–	–	–	–	?
O=c1cnc2cnc(N3CCNCC3)nc2n1C1CC1	·	·	–	·	·	–
CC(C)(C)c1ccc(OCC(=O)N(Cc2cccs2)C2CCS(=O)(=O)C2)cc1 (stereo not given)	–	–	?	–	–	16µM
O=C(COc1ccc(Br)cc1)Nc1nc(-c2cccnc2)cs1	?	?	–	–	–	?
NC(=S)Nc1ccc(Cl)c(Cl)c1	–	–	9.2µM	–	–	11.6µM
NC(=O)Cc1ncc(C(F)(F)F)cc1Cl	–	–	–	–	–	–
O=C(CCNC(=O)c1ccccc1Cl)Nc1ccccc1N1CCCC1	–	–	–	–	–	–
COc1cccc(C(=O)Nc2c(C(=O)Nc3ccc(F)cc3)oc3ccccc23)c1OC	·	·	?	·	·	–
CCOC(=O)c1ccc(NC(=O)NCCc2cnc[nH]2)cc1	–	–	–	–	–	–
SMILES	HT1080 IDH1KD tx	HT1080-NT tox	TDP1 cell noCPT	IL1B secr inh	ELG1 DNA repair	DT40 TDP1 CPT
COc1cc(OC)cc(C(=O)Nc2ccc3c(c2)N(C2CCCC2)C(=O)c2ccccc2S3)c1	·	·	?	·	·	–
C/C(=N\NC(=O)c1ccc(Cl)cc1)c1ccc(N2CCOCC2)cc1	–	–	–	–	–	–
COc1ccc(C(=O)N2CCC3(CCCN(Cc4ccncc4)C3)CC2)cc1	·	·	?	·	·	–
OCCN1CCN(CCCN2c3ccccc3Sc3ccc(Cl)cc32)CC1	?	?	29µM	–	–	23µM
CC(=O)c1cccc(NC(=O)C2CCCN2S(=O)(=O)c2cccc3cccnc23)c1 (stereo not given)	–	–	–	–	?	?
COc1c(C)cc(C(O)c2ncc(-c3ccccc3Cl)[nH]2)cc1C (stereo not given)	?	?	?	–	·	–
CCOC(=O)c1cc(-c2ccc(C)cc2)n(CC(=O)Nc2cccc(C(C)=O)c2)c1C	·	·	?	·	·	–
O=C(Nc1ccc2nc(-c3ccco3)[nH]c2c1)c1ccco1	–	–	?	–	?	?
